Screens: PubChem, National Center for Advancing Translational Sciences (NCATS)
Compounds with a hit are over-represented: about 10% of the library has one in this group of screens.
GPT2 inh – Primary qHTS assay for inhibitors of Glutamate pyruvate transaminase 2 (GPT2) | Alanine aminotransferase 2 (Homo sapiens), Q8TD30 | Recombinant GPT2, coupled pyruvate oxidase/HRP Amplex Red fluorescence | Potency, µM (doses to about 57.7 µM), most hits filed as inhibitors | hit rate 0.25% among 100,000; also: nearly all actives have a fitted effect of over 60% in size
Target sequence (Q8TD30 whole entry, looked up): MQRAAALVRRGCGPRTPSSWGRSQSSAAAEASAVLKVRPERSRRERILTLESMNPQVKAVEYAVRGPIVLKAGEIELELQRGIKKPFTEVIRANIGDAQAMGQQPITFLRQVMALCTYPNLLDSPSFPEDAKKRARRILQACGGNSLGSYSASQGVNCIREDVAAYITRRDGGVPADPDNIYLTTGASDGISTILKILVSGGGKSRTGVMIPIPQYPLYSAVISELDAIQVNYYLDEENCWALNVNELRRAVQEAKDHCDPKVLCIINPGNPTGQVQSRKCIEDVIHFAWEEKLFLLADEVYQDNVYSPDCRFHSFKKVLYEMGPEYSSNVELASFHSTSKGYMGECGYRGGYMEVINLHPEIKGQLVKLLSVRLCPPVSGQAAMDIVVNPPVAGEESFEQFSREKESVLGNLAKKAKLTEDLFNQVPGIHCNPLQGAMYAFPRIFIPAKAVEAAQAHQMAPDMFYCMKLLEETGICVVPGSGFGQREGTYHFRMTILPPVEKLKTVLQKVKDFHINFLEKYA
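Inhibition is scored from Amplex Red fluorescence generated when pyruvate oxidase and HRP act on pyruvate released by GPT2. Reactions contain 10ng/uL enzyme, 250uM a-KG and 2mM L-alanine and run 30 min at room temperature.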
FLuc inh – Firefly luciferase inhibition profiling of diverse chemical library using quantitative high-throughput screening; Luciferin 4-monooxygenase (Photinus pyralis), P08659; purified P. pyralis luciferase, luminescence, biochemical; Potency, µM (titrated, usually from 115 µM), actives largely listed as inhibitors; hit rate 2.5% among 76,000; also: nearly all actives have a fitted effect of over 65% in size
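Purified 10nM P. pyralis luciferase with 10uM D-luciferin and 10uM ATP in 50mM Tris acetate pH 7.5, 10mM Mg acetate, 0.01% Tween-20, 0.05% BSA. qHTS titration; luminescence read by CCD imager.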
HEK293 tox – Cytotoxic Profiling in HEK 293 Cell Line of Diverse Libraries Using Quantitative High-Throughput Screening | Potency, µM (titrated, usually from 115 µM), usual class: inhibitors | AID 1345083, 2018 | HEK 293 viability, ATP luminescence (CellTiter-Glo), 48-72 h | hit rate 6.6% among 94,000; also: nearly all actives have a fitted effect of over 60% in size
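ATP-coupled CellTiter-Glo luminescence served as viability read-out, recorded 10 min after reagent addition at room temperature. HEK 293 cells, 250 cells/well, had been incubated with pintool-transferred compound for 48 or 72 hr at 37 degree Celsius.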
3T3 cytotox – Cytotoxic Profiling in NIH 3T3 Cell Line of Diverse Libraries Using Quantitative High-Throughput Screening; NIH 3T3 viability, CellTiter-Glo ATP luminescence, 48-72 h; Potency, µM (series often up to 96.7 µM), actives largely listed as inhibitors; hit rate 4.3% among 94,000; AID 1345082, 2018; also: nearly all actives have a fitted effect of over 55% in size
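Luminescent ATP readout (CellTiter-Glo, 10 min RT) after 48 or 72 hr compound exposure of NIH 3T3 cells seeded at 400 cells/well in 1536-well format; quantitative HTS.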
hNpr1 antagonist – Natriuretic polypeptide receptor (hNpr1) antagonism - Primary qHTS. HEK293 hNpr1 GloSensor cGMP, ANP-stimulated luminescence. Atrial natriuretic peptide receptor 1 (Homo sapiens), P16066. hit rate 1.6% among 76,000. AID 1347048, 2019. Potency, µM (top dose mostly 46.3 µM), usual class: inhibitors; calls by dose curve; also: nearly all actives have a fitted effect of over 60% in size
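HEK293 cells stably expressing human Npr1 and cGMP GloSensor pGS-40F, loaded 2 h with 2% GloSensor reagent, given compound 30 min at room temperature. Luminescence read before and 20 min after 0.1 nM hNppA.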
Numbers stand for hits; n = inactive; u = inconclusive; x = no result shown; [ ] = remark or other dose. Unless noted, calls follow the shape of the dose curve; as a rule, active = well fitted curve in the direction sought with a large enough effect; inconclusive = small, poorly fitted or top-dose-only effect, or another doubt; inactive = no such curve, though single readings can be large; an effect the other way counts as inactive or inconclusive.

SMILES	GPT2 inh	FLuc inh	HEK293 tox	3T3 cytotox	hNpr1 antagonist
CC(=O)NC1(C)CCN(Cc2cccc(-c3cccc(Cl)c3)c2)C1 (centres undefined)	n	u	79µM	u	n
COc1ccc(CC(=O)NCCNC(=O)c2ccc(-c3cccc(OC)c3)cc2)cc1	x	x	u	n	x
CCC#CCN1CCc2ccccc2N(CC(O)COc2ccc(OC)cc2)CCC1=O (centres undefined)	n	x	u	u	x
Cc1ccc(CC(=O)N2CCCN(c3cc(-c4ccc(C)c(C)c4)[nH]n3)CC2)cc1	u	n	32µM	32µM	u
Cc1noc(C)c1C(=O)N1Cc2ccccc2CC2(CCN(CC3CCNCC3)CC2)C1	n	x	n	n	x
Cc1nn(C)c(C)c1CCN(C)C(=O)C12CCCC=C1N(C1CCCC1)C(=O)CC2 (centres undefined)	n	n	u	n	n
CC(=O)c1cccc(NC(=O)Cn2c(N3CCc4ccccc4C3)nc(C)cc2=O)c1	n	n	45µM	u	n
CCN1c2cc(C(=O)Nc3ccc(SC)cc3)ccc2C(=O)N2CCCCC21 (centres undefined)	n	u	u	39.8µM	n
Cc1cc(C)n(CCC(=O)N2CC(Oc3ccc(-c4nc(-c5ccccc5)no4)cc3)C2)n1	n	u	32µM	u	0.4µM
Cc1noc(C)c1-c1cc2c(cc(C)n2C)c(N2CCN(c3ccccn3)CC2)n1	n	n	63µM	45µM	n
O=C(NCCN1CCCCC1)c1ccc(-c2nnc3ccc(NC(=O)C4CCC4)cn23)cc1	n	n	n	n	n
COc1ccc(CN2CCC(O)(c3csc(CN4CCc5ccccc5C4)n3)CC2)cc1	n	n	u	u	n
COC(=O)[C@@H]1Cc2c([nH]c3ccccc23)[C@H]2C[C@@H](NCCNC(C)=O)C[C@@H](c3ccc(C(C)C)cc3)N21	n	n	13µM	28µM	n
COc1ccc(C(=O)NC2CCCN(c3cc(-c4ccccc4)[nH]n3)C2)cc1F (centres undefined)	u	u	u	15.8µM	n
CC(C)CCN1CC(CN[S+](=O)([O-])c2ccccc2)C2(C1)CN(c1ccccc1)C2 (centres undefined)	u	n	u	45µM	n
Cn1cnc(-c2nccc3c(=O)[nH]c(OCCCC(F)(F)F)nc23)c1	n	x	x	x	x
O=C(NC1CCN(c2cc(-c3ccc(F)cc3)[nH]n2)C1)c1cc(Cl)ccc1F (centres undefined)	n	n	u	35µM	n
O=C(c1ncccc1O)N1CCCC(CCc2cccc(C(F)(F)F)c2)C1 (centres undefined)	n[11.5 µM]	n	u	u	n
COc1ccccc1-c1[nH]nc2ncc(CNc3ccccn3)nc12	n	n	u	u	n
Cc1ccc(NC(=O)Nc2cccc(-c3ccc(N4CCOCC4)nn3)c2)cc1F	n	u	n	n	n
OCC1(CN2CCCC2)CCN(Cc2ccc(Cl)cc2)CC1	n	n	u	u	n
COc1nc2nc(CCc3ccccc3)n(C)c2cc1Nc1ccncn1	n	50µM	n	u	n
O=C(NC1CCCN(c2ccc3nnc(-c4ccccc4)n3n2)C1)c1cccc(Cl)c1 (centres undefined)	x	x	n	n	x
CN(C)Cc1ccc(-c2cc3c(ccn3Cc3ccncc3)c(N3CCOCC3)n2)cc1	n	n	100µM	u	n
CC(C)Oc1cccc(-c2nc(C(=O)NCc3ccccc3)cs2)c1	n	n	32µM	u	u
SMILES	GPT2 inh	FLuc inh	HEK293 tox	3T3 cytotox	hNpr1 antagonist
O=C(Nc1ccccc1)c1ccc(Cn2ccn3nc4c(c3c2=O)CCCC4)cc1	n	n	16µM	u	n
O=C(C1CC1)N1CCC2(CC1)CC(c1cccc(C(F)(F)F)c1)=NO2	x	x	56.2µM	u	x
O=C(c1ccccc1)N1CCN(c2nccc(Nc3ccccc3Cl)n2)CC1	n	x	u	u	x
COc1cc(CNC(=O)c2cc(-c3ccc(Cl)cc3Cl)nc3c2cnn3C)cc(OC)c1	n	x	44.7µM	u	x
Cn1nc(-c2ccncc2)cc1NC(=O)C1CCCC1	n	x	n	n	x
Cc1cnc(CCNC(=O)C2(c3ccccc3)CC2)n1C1CCCCCC1	n	n	40µM	u	n
COc1ccc(Nc2ccnc(N3CCN(C(=O)c4ccccc4OC)CC3)n2)cc1	n	x	u	u	x
CC(C)NC(=O)C[C@@H]1CCNC[C@@H]1Cc1cc(-c2ccc(C(C)(C)C)cc2)on1	n	n	39.8µM	35.5µM	n
O=C(c1ccc(C(F)(F)F)cc1)N1CCc2nc(C3CC3)nc(-c3ccc(Cl)cc3)c2CC1	n	n	28µM	u	n
CC(=O)Nc1ccc(NC(=O)c2c(C)oc3ccn(Cc4ccc(F)cc4)c(=O)c23)cc1	n	n	u	n	n
O=C(Cc1cccc(C(F)(F)F)c1)N1CCCc2ncc(C(=O)N3CCCC[C@@H]3c3ccccc3)cc21	n	n	79.4µM	u	u
COc1ccc(-c2cc(-c3c(C)noc3C)c3cncn3c2)cc1OC	u	n	u	22µM	n
CC(C)CC(=O)N1[C@@H](c2ccco2)[C@@H](C(=O)O)C[C@]12CCCCNC2=O	x	x	n	u	x
COCC(=O)N1CCCC1C(=O)N1CCC(N2Cc3ccccc3C2=O)CC1 (centres undefined)	n	x	n	n	x
CC(C)(C)OC(=O)NCCCC(=O)N1CCC(n2c(=O)[nH]c3ccccc32)CC1	n	n	u	n	20µM
CN(C)Cc1cc(C[C@@H]2C[C@H](NC(=O)Nc3ccccc3)C2(C)C)no1	n	n	n	n	n
CCOCc1nc(C2CCCN2S(=O)(=O)c2ccccc2C)no1 (centres undefined)	n	x	n	n	x
O=C1NC2(CCCN(C(=O)c3ccccc3F)C2)COc2ccccc21 (centres undefined)	n	n	35µM	u	13µM
Cc1ccccc1C(=O)NCCNC(=O)c1ccc(-c2cccc(C(F)(F)F)c2)cc1	x	x	u	n	x
O=C(NCc1ccccc1Cl)C1CCCN(Cc2cccc(-c3ccc(F)cc3F)c2)C1 (centres undefined)	n	x	45µM	u	x
Cc1ccc(-c2noc(-c3nc(-c4ccccn4)no3)n2)cc1	n	17.8µM	n	n	n
COC1CCN(C(=O)c2ccnc(-c3nnc4ccc(Nc5ccccc5)nn34)c2)CC1	n	n	89µM	u	n
CCN1c2cc(C(=O)Nc3ccc(Br)c(C)c3)ccc2C(=O)N2CCCC21 (centres undefined)	n	n	u	n	n
COc1ccc([C@H]2C[C@@H](O)[C@@H](O)[C@@H]2NC(=O)Nc2ccc(C(F)(F)F)cc2)cc1	n	n	u	25µM	u
CCN1C[C@H]2COc3cc(OC)ccc3[C@H]2N(C(=O)c2ccc(C)cc2)CCC1=O	x	x	n	u	x
O=C(CCCc1ccccc1)Nc1ccnn1C1CCN(C(=O)Cc2ccccc2F)CC1	n	u	n	n	n
